Experimental findings from PubChem BioAssay (EPA / NIEHS) are described below.

Read-out in assay [1]: Vascular endothelial growth factor receptor 2 (Homo sapiens) (UniProt P35968)
In words: BSK_4H_VEGFRII: BioMAP Diversity Plus: 4H Assay for Vascular endothelial growth factor receptor 2 (VEGFR2) Biomarker Activity (AID 2283031).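 For AC50: cell-surface VEGFR2 protein level quantified by ELISA.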 The following applies: primary human endothelial cells (HUVEC); actives raise or lower the signal. Summed up:
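HUVEC (human primary), 4H system; 24 h post-dose; VEGFRII by ELISA; bidirectional curve fit vs DMSO baseline; gain or loss of signal scored.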

Read-out in assay [2]: Human Leukocyte Antigen - DR isotype (HLADR), HLA-DRA (gene 3122)
Description: BSK_BE3C_HLADR: BioMAP Diversity Plus: BE3C Assay for Human Leukocyte Antigen - DR isotype (HLADR) Biomarker Activity (AID 2283032). Conditions: primary human bronchial epithelial cells; actives raise or lower the signal. The procedure, abridged:
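Human primary bronchial epithelial cells (BE3C system) exposed to compound for 24 hours; cell-surface HLA-DR measured by ELISA, fitted bidirectionally relative to DMSO. Total protein by SRB in parallel cultures tracked cytotoxicity.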

Read-out in assay [3]: Vascular cell adhesion molecule 1 (VCAM1), VCAM1 (gene 7412)
In words: BSK_4H_VCAM1: BioMAP Diversity Plus: 4H Assay for Vascular cell adhesion molecule 1 (VCAM1) Biomarker Activity (AID 2283033). Conditions: primary human endothelial cells (HUVEC); actives raise or lower the signal. Summed up: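 Primary human umbilical vein endothelial cells, 4H stimulation system, treated for 24 h; cell-surface VCAM-1 quantified by ELISA. Bidirectional fitting against DMSO; cytotoxicity tracked by SRB total-protein staining in parallel cultures.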

Read-out in assay [4]: Interferon-gamma inducible Protein 10 (IP10), CXCL10 (gene 3627)
Description: BSK_BE3C_IP10: BioMAP Diversity Plus: BE3C Assay for Interferon-gamma inducible Protein 10 (IP10) Biomarker Activity (AID 2283034). Conditions: primary human bronchial epithelial cells; actives raise or lower the signal. The procedure, abridged: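 Primary human bronchial epithelial cells, with IP-10 measured by ELISA 24 hours after chemical dosing. Bidirectional fit against DMSO; cytotoxicity checked by SRB total protein staining in parallel cultures.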

Read-out in assay [5]: Monokine induced gamma interferon (MIG), CXCL9 (gene 4283)
In words: BSK_BE3C_MIG: BioMAP Diversity Plus: BE3C Assay for Monokine induced gamma interferon (MIG) Biomarker Activity (AID 2283035). Conditions: primary human bronchial epithelial cells; actives raise or lower the signal. Summed up: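 MIG level was determined by ELISA after 24 h chemical treatment of primary human bronchial epithelial cells. Values were fitted bidirectionally with DMSO as the negative control and activity baseline.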

Read-out in assay [6]: Transforming growth factor beta 1 (TGFb1), TGFB1 (gene 7040)
Description: BSK_BE3C_TGFb1: BioMAP Diversity Plus: BE3C Assay for Transforming growth factor beta 1 (TGFb1) Biomarker Activity (AID 2283036). The following applies: primary human bronchial epithelial cells; actives raise or lower the signal. The procedure, abridged: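 Primary human bronchial epithelial cells dosed with chemical; TGF-b1 measured by ELISA 24 h after dosing. Bidirectional curve fitting against DMSO negative control; SRB total-protein staining in parallel cultures gauged cytotoxicity.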

Read-out in assay [7]: Plasminogen activator inhibitor-1 (PAI1), SERPINE1 (gene 5054)
In words: BSK_BE3C_PAI1: BioMAP Diversity Plus: BE3C Assay for Plasminogen activator inhibitor-1 (PAI1) Biomarker Activity (AID 2283037). Conditions: primary human bronchial epithelial cells; actives raise or lower the signal. Summed up: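 Primary human bronchial epithelial cells (BE3C system) exposed 24 h; PAI-1 quantified by ELISA. Parallel sulforhodamine B staining of total protein flags cytotoxicity. Bidirectional fit versus DMSO.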

Read-out in assay [8]: urokinase plasminogen activator (uPA), PLAU (gene 5328)
Description: BSK_BE3C_uPA: BioMAP Diversity Plus: BE3C Assay for urokinase plasminogen activator (uPA) Biomarker Activity (AID 2283038).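 For outcome: uPA protein level quantified by ELISA in cell cultures; uPA read one day after compound addition.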 Conditions: primary human bronchial epithelial cells; actives raise or lower the signal. The procedure, abridged: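 ELISA read-out of uPA in human lung primary bronchial epithelial cultures, 24 h post-dosing. Gain or loss of signal fitted bidirectionally relative to DMSO baseline; cytotoxicity checked in parallel cultures via SRB total protein stain.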

Read-out in assay [9]: Urokinase-type plasminogen activator receptor (uPAR), PLAUR (gene 5329)
In words: BSK_BE3C_uPAR: BioMAP Diversity Plus: BE3C Assay for Urokinase-type plasminogen activator receptor (uPAR) Biomarker Activity (AID 2283039).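 Note: uPAR protein level measured by ELISA on the cells; cells exposed to compound for one day before measurement.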 The following applies: primary human bronchial epithelial cells; actives raise or lower the signal. The procedure, abridged:
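Primary human bronchial epithelial cells dosed for 24 h; uPAR quantified by ELISA with bidirectional fitting against DMSO. Overt cytotoxicity assessed in parallel cultures by SRB total-protein staining (0.1% SRB, 560 nm).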

Read-out in assay [10]: Interleukin-6 (IL6), IL6 (gene 3569)
Description: BSK_CASM3C_IL6: BioMAP Diversity Plus: CASM3C Assay for Interleukin-6 (IL6) Biomarker Activity for (AID 2283040). Conditions: primary human coronary artery smooth muscle cells; actives raise or lower the signal.

Activity calls are given as the source filed them. Rule for the calls: active = hit-call score of the fitted dose curve at least 0.9, where 1 is the maximum; inactive = score below 0.9.

Consider `c1ccc2sc(SNC3CCCCC3)nc2c1`, for which the result in [1], in assay [2], in assay [3], in assay [4], in assay [5] and in assay [6] was inactive. The outcome in [7], in [8], in assay [9] and in assay [10] was inactive.
Turning to `O=C(O)C1(c2ccc3c(c2)OC[C@H](Cc2ccc(-c4ccccc4)cc2)[C@H]3O)CCCC1`, the outcome in assay [1], in assay [3] and in assay [10] was inactive. Further, the AC50 (usually the concentration at which the activity in the assay is half-maximal) in [4] was 5.91 µM (active); in [5], 19.9 µM (active); in assay [6], 13 µM (active); in assay [7] it was 12.4 µM (active); in assay [8], 13.8 µM (active).
`CCN(CC)C(=O)C(Cl)=C(C)OP(=O)(OC)OC`: the outcome in assay [1], in assay [3], in assay [4], in [5], in assay [6] and in assay [7] was inactive. Moreover, the outcome in [8], in assay [9] and in assay [10] was inactive.
As for `NC(=O)CCl`, the outcome in assay [1], in assay [3], in [4], in assay [5], in assay [6] and in assay [7] was inactive. In addition, the outcome in assay [8] and in assay [10] was inactive.
`CN(C)C(=S)S`: the result in assay [3], in assay [7], in assay [9] and in assay [10] was inactive. The concentration at half-maximal activity (AC50) in assay [4] is 28.7 µM (active); in [5], 23.1 µM (active); in assay [6], 20 µM (active); in [8], 30.2 µM (active).
Take `Cc1cc(C(C)(C)c2ccc(O)c(C)c2)ccc1O`: the outcome in assay [1], in assay [5] and in assay [8] was inactive. Besides, the AC50 in assay [3] was 16.8 µM (active); in assay [4] it was 10 µM (active); in assay [6], 10 µM (active); in [7] it was 10 µM (active); in [10] it was 10 µM (active).
Consider `OCCN(CCO)CCO`, for which the outcome in assay [1], in assay [3], in assay [4], in assay [5], in [6] and in assay [7] was inactive. For the same compound, the result in assay [8] and in [10] was inactive.
As to `Cc1cc(Cl)ccc1OC(C)C(=O)O` (configuration not stated), the outcome in assay [1], in [3], in [4], in [5], in assay [6] and in assay [7] was inactive. The outcome in [8] and in assay [10] was inactive.
For the compound `Clc1cccc(Cl)c1`, the result in assay [1], in assay [3], in [4], in assay [5], in assay [6] and in assay [7] was inactive. The result in assay [8], in assay [9] and in assay [10] was inactive.
Consider `O=C1C=CC(=O)c2ccccc21`, for which the AC50 in assay [1] was 5.18 µM (active); in [3] it was 1.95 µM (active); in assay [4], 2.01 µM (active); in assay [5], 6.51 µM (active); in assay [6], 2.26 µM (active); in assay [7], 3.25 µM (active). Besides, the AC50 is 4.36 µM (active) in [8] and 9.25 µM (active) in assay [10].
Take `CC(C)(COCC1CO1)COCC1CO1` (configuration not stated): the outcome in assay [1], in assay [3], in assay [4], in assay [5], in assay [6] and in [7] was inactive. Moreover, the result in assay [8], in assay [9] and in assay [10] was inactive.
With `CCCCCCCCCCCCc1cccc(S(=O)(=O)O)c1`, the outcome in assay [1], in assay [3] and in assay [10] was inactive. The AC50 in [4] is 13 µM (active); in assay [5], 30.1 µM (active); in [6] it was 5.79 µM (active); in [7], 23.7 µM (active); in [8], 28.4 µM (active).
On to `Cc1ccc2nc3sc(=O)sc3nc2c1`, for which the AC50 in [1] was 9.18 µM (active); in [3] it was 7.39 µM (active). Moreover, the outcome in [4], in assay [5], in assay [6], in assay [7], in assay [8] and in assay [10] was inactive.
With `CCC(C)(C#N)N=NC(C)(C#N)CC` (configuration not stated), the outcome in assay [1], in assay [3], in assay [4], in assay [5], in [6] and in assay [7] was inactive. For the same compound, the outcome in assay [8] and in assay [10] was inactive.
With `O=c1oc2ccccc2c(O)c1C(CC(O)c1ccc(-c2ccc(Br)cc2)cc1)c1ccccc1` (configuration not stated), the AC50 in [1] was 5.2 µM (active); in [3], 13.9 µM (active); in [4], 5.4 µM (active); in assay [5], 10.5 µM (active); in assay [6] it was 0.144 µM (active); in assay [7], 0.915 µM (active). The AC50 in assay [8] was 5.29 µM (active); in assay [10], 25 µM (active).
Regarding `Oc1ccc(Cc2ccc(O)cc2)cc1`, the result in assay [1], in assay [3], in [4], in assay [5], in assay [6] and in assay [7] was inactive. The result in assay [8] and in assay [10] was inactive.
On to `CC(C)(C)c1cc([N+](=O)[O-])cc(C(C)(C)C)c1O`, for which the outcome in assay [1], in assay [3], in [4], in assay [5], in assay [6] and in assay [7] was inactive. The result in [8], in [9] and in [10] was inactive.
